From PubChem
Shh pathway inh = Sonic Hedgehog pathway inhibition; Shh-LIGHT2 Gli-luciferase reporter, 30 h; inhibition, % (no concentration beside the values); hit rate 2.1% among 22,000; AID 2313;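 active = mean inhibition across valid replicates above about 65%, limit read from the data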;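 note: pathway switched on by Shh-conditioned medium diluted 1 in 25 in low serum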
BJeLR viability = BJeLR cell viability reduction; BJeLR fibroblasts viability, CellTiterGlo ATP luminescence, 48 h; HRASV12, hTERT and SV40 LT/ST transformed; viability loss activity score, % (concentration not given with the values); hit rate 0.64% among 30,000; AID 2275; in the data active = viability loss activity score above about 50%;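 note: higher score means fewer live cells and less ATP luminescence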
Starred values were filed as active, the others as inactive. Shown is part of a subset that was picked to be rich in hits.

Screening N#Cc1c(-c2cccs2)c2c([nH]c1=S)CCCC2 returned BJeLR viability 1.
Screening CCOc1ccc(-c2n[nH]c(=S)n2C2C=CCCC2)cc1 (configuration not stated) returned BJeLR viability -7.
For Cc1ccc(Cc2nn3c(C(=O)c4cccs4)nn(-c4ccc(Cl)cc4)c3nc2=O)cc1 the results were Shh pathway inh 67* and BJeLR viability -1.
For CNC(=O)CSCc1ccc(Br)cc1 the results were Shh pathway inh -57 and BJeLR viability -3.
Screening CCCCCC(=O)O[C@]1(C(C)=O)CCC2C3CCC4=CC(=O)CC[C@]4(C)C3CC[C@@]21C (some centres not stated) returned Shh pathway inh 96* and BJeLR viability 0.
For Oc1cc(O)cc(/C=C/c2ccc(O)c(O)c2)c1 the results were Shh pathway inh 82* and BJeLR viability -10.
For C[C@H](CO)N1C[C@H](C)[C@@H](CN(C)C(=O)Nc2cccc3ccccc23)Oc2c(NC(=O)Nc3ccc(F)cc3)cccc2C1=O the results were Shh pathway inh 80* and BJeLR viability -3.
`COC(=O)c1cc2sccc2n1Cc1cc(=O)n2ccccc2n1` gave BJeLR viability 2.
`C[C@H]1CN([C@@H](C)CO)C(=O)Cc2cc(NC(=O)Cc3ccccc3)ccc2O[C@@H]1CN(C)Cc1ccc2c(c1)OCO2` gave Shh pathway inh -4.
`O=C(CSc1nc(SCC(=O)c2ccccc2)c2ccccc2n1)c1ccccc1` gave Shh pathway inh 76* and BJeLR viability 0.
N#Cc1c(C(F)(F)F)cc(-c2cccs2)nc1S/C=C/C(=O)c1ccccc1 was read as Shh pathway inh -26 and BJeLR viability 57*.
C[C@H](CO)N1C[C@H](C)[C@@H](CN(C)S(=O)(=O)c2ccc(Cl)cc2)Oc2c(NS(C)(=O)=O)cccc2C1=O was read as Shh pathway inh -6 and BJeLR viability 8.
For C[C@@H]1CN([C@@H](C)CO)C(=O)c2cc(NC(=O)Nc3ccccc3)ccc2O[C@H]1CN(C)C(=O)Nc1ccccc1 the results were Shh pathway inh 36 and BJeLR viability -3.
Screening CN(C)/C=N/c1nnc(SCC(=O)c2ccc(F)cc2)s1 returned BJeLR viability 2.
For COc1ccc(NC(=O)c2ccc3c(=O)n(Cc4ccco4)c(=S)[nH]c3c2)cc1OC the results were Shh pathway inh 77* and BJeLR viability -4.
C[C@H](CO)N1C[C@H](C)[C@H](CN(C)S(=O)(=O)c2cccs2)Oc2c(NC(=O)C3CC3)cccc2C1=O was read as Shh pathway inh 85* and BJeLR viability 0.
For CCC(C)C1NC(=O)C(CCC(=O)O)N(C)C(=O)C(C(C)C)N(C)C(=O)CNC(=O)C2CCCN2C(=O)C(Cc2ccccc2)NC(=O)C(C(C)CC)OC(=O)C(CCC(=O)O)N(C)C(=O)C(C(C)C)NC(=O)C2CCCCN2C1=O (configuration not stated) the results were Shh pathway inh 100* and BJeLR viability -8.
`COc1c(O)cc2oc3cc(O)c(CC=C(C)C)c(O)c3c(=O)c2c1CC=C(C)C` gave Shh pathway inh 11 and BJeLR viability 4.
Screening CC1=CC(C)(C)N(C(=O)Nc2ccc(C)cc2)c2ccccc21 returned BJeLR viability 3.
Screening C[C@H](CO)N1C[C@H](C)[C@H](CN(C)S(=O)(=O)c2ccc(F)cc2)Oc2c(NC(=O)C3CC3)cccc2C1=O returned Shh pathway inh 103* and BJeLR viability 4.
C=C1C(=O)O[C@H]2[C@H]1[C@@H](OC(=O)/C(C)=C\C)C[C@]1(C)O[C@@H]1[C@H]1O[C@H]1C(=C)[C@H]2O was read as Shh pathway inh 31 and BJeLR viability 36.
For COc1ccccc1Cn1c(=S)[nH]c2cc(C(=O)NCC(OC)OC)ccc2c1=O the results were BJeLR viability 0.
Screening O=C(Oc1ccc2ccccc2c1C1SCCS1)c1cccs1 returned BJeLR viability -5.
For Cc1nnc(-c2ccccc2)c(=O)n1/N=C/c1ccc2c(c1)OCO2 the results were BJeLR viability 9.
Screening OC(CN1CCN(c2cccc(Cl)c2)CC1)C(c1ccccc1)c1ccccc1 (configuration not stated) returned Shh pathway inh 95* and BJeLR viability 0.
`CCc1nc(SCS(=O)(=O)c2ccc(C)cc2)c(C#N)c2c1CCCC2` gave Shh pathway inh -4 and BJeLR viability 6.
For C=C1[C@@H](C2=CC(=O)OC2)CC[C@@]2(O)[C@@H]1CC1[C@H]2CC[C@@H]2C[C@@H](O[C@H]3O[C@@H](C)[C@@H](O[C@@H]4O[C@H](CO[C@@H]5O[C@H](CO)[C@@H](O)[C@H](O)[C@H]5O)[C@@H](O)[C@H](O)[C@H]4O)[C@H](OC)[C@H]3O)CC[C@]12C (some centres not stated) the results were Shh pathway inh 27.
`C/C(=C\c1ccc(C(=O)O)cc1)c1ccc2c(c1)C(C)(C)CCC2(C)C` gave Shh pathway inh 66* and BJeLR viability 1.
Screening CCOC(=O)/C(C#N)=C1/NC(=O)Nc2ccccc21 returned BJeLR viability 1.
Screening C=C1C(=O)OC2/C=C(\CO)C(OC(C)=O)C/C=C(/C)CC(OC(=O)/C(C)=C\CO)C12 (configuration not stated) returned Shh pathway inh 48 and BJeLR viability 34.
Screening Cc1csc2sc(-c3ccnc(SCC(=O)c4ccccc4)n3)c(C)c12 returned Shh pathway inh 70* and BJeLR viability -1.
`C[C@H](CO)N1C[C@H](C)[C@H](CN(C)S(=O)(=O)c2ccc(F)cc2)Oc2c(NC(=O)Nc3cccc4ccccc34)cccc2C1=O` gave Shh pathway inh 75* and BJeLR viability -1.
